Test systems include K-562 leukemia; MALME-3M melanoma; MDA-MB-231 breast; RXF 393 renal; SF-268 CNS; SF-295 CNS; SF-539 CNS; UACC-257 melanoma; M14 melanoma; HCT-15 colon; HT29 colon; SNB-75 CNS; SNB-19 CNS; U251 CNS; PC-3 prostate; SK-MEL-5 melanoma; UACC-62 melanoma; LOX IMVI melanoma; SK-MEL-28 melanoma; SK-MEL-2 melanoma.
Experiment in all cases: NCI-60 one-dose screen, 48 h (100 = growth as untreated, 0 = no growth, -100 = all killed)
Holding throughout (conditions): 10 µM unless noted

The panel holds about 83,000 compounds, 20% with a hit somewhere; the sample as a whole holds those more often.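 Cell lines were cultured in 96-well plates, exposed to a single compound concentration, and assessed for percent growth 48 hours later.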 Unmarked numbers belong to inactive results. The source made the active and inactive calls. The calls were made as follows: active = growth percent below 10; inactive = the rest.

In the case of `[Cl][Ru].c1ccc(-c2cccc(-c3ccccn3)n2)nc1.c1ccc(-c2ccnc3c2ccc2c(-c4ccccc4)ccnc23)cc1`, the growth is 32.4% with K-562 leukemia; 2.72% (active) in the test on MALME-3M melanoma; 32.3% in the test on MDA-MB-231 breast; 48.4% in the test on RXF 393 renal; 28.5% in the test on SF-268 CNS; 95.7% in the test on SF-295 CNS. The growth in the test on SF-539 CNS is 15.3%; in the test on UACC-257 melanoma it was 26.9%; in the test with M14 melanoma, 71.1%; in the test with HCT-15 colon it was 90.4%; in the test with HT29 colon, 21%; in the test on SNB-75 CNS, 1.93% (active). Further, the growth in the test with SNB-19 CNS is 23.5%; in the test with U251 CNS, 31.7%; in the test on PC-3 prostate it was 23.6%; with SK-MEL-5 melanoma, 73.1%; in the test with UACC-62 melanoma it was 14.2%; in the test with LOX IMVI melanoma, 37.4%. Besides, the growth with SK-MEL-28 melanoma is 31.3%; with SK-MEL-2 melanoma it was -36.9% (active).
Take `CN(C)c1ccc(-c2c(NC(C)(C)C)nc3c(OCCc4ccccc4)cccn23)cc1`: the growth with K-562 leukemia is 3.1% (active); in the test with MALME-3M melanoma, 12.9%; with MDA-MB-231 breast, 25.5%; in the test on RXF 393 renal it was -25.8% (active); in the test on SF-268 CNS, 56.6%; with SF-295 CNS it was -12.7% (active). Moreover, the growth with SF-539 CNS was 17.8%; with UACC-257 melanoma, 3.18% (active); in the test with M14 melanoma, 29.7%; in the test with HCT-15 colon, 0.0072% (active); with HT29 colon it was 10.2%; in the test with SNB-75 CNS, 48.4%. Moreover, the growth is 19.3% with SNB-19 CNS; 13.6% in the test on U251 CNS; 0.316% (active) in the test with PC-3 prostate; -69.4% (active) in the test with SK-MEL-5 melanoma; 35.1% in the test with UACC-62 melanoma; 11.5% with LOX IMVI melanoma. The growth was 35.1% in the test with SK-MEL-28 melanoma and 25.3% in the test with SK-MEL-2 melanoma.
Consider `O=C1Nc2ccccc2Oc2ccc(S(=O)(=O)CC3CO3)cc21` (stereo not given), for which the growth is 18% with K-562 leukemia; 87.7% in the test on MALME-3M melanoma; 48.4% in the test with MDA-MB-231 breast; 58.1% in the test on RXF 393 renal; 80.2% in the test on SF-268 CNS; 66.3% in the test on SF-295 CNS. Also, the growth in the test on SF-539 CNS was 69.7%; in the test on UACC-257 melanoma, 65%; in the test on M14 melanoma it was 57.5%; in the test on HCT-15 colon it was 21.2%; in the test on HT29 colon, 58.8%; with SNB-75 CNS, 90.6%. In addition, the growth in the test with SNB-19 CNS was 96.9%; in the test with U251 CNS, 77.6%; with PC-3 prostate, 62.3%; in the test with SK-MEL-5 melanoma, 90%; in the test with UACC-62 melanoma, 67.6%; in the test on LOX IMVI melanoma it was 29.5%. Further, the results for the growth with SK-MEL-28 melanoma and with SK-MEL-2 melanoma were 64.1% and 85.5%, respectively.
For the compound `Clc1ccc2c(NCCCN3CCOCC3)c3oc4ccccc4c3nc2c1`, the growth in the test with K-562 leukemia was 13.2%; in the test on MALME-3M melanoma it was 40.6%; in the test on MDA-MB-231 breast, 33.8%; in the test with RXF 393 renal, 29.1%; in the test on SF-268 CNS, 48.6%; in the test on SF-295 CNS it was 31.3%. Further, the growth in the test on SF-539 CNS was 26.5%; with UACC-257 melanoma it was 87.4%; with M14 melanoma, 42.7%; in the test with HCT-15 colon, 21.6%; in the test on HT29 colon, 25.6%; in the test on SNB-75 CNS, 52.4%. Also, the growth is 54.1% in the test with SNB-19 CNS; 34.5% with U251 CNS; 48.6% in the test with PC-3 prostate; 79.7% in the test with SK-MEL-5 melanoma; 66.6% in the test on UACC-62 melanoma; 17.3% with LOX IMVI melanoma. In addition, the growth is 70.6% with SK-MEL-28 melanoma and 81.3% in the test with SK-MEL-2 melanoma.
In the case of `CN(C)CCCOc1c2ccc(Cl)cc2nc2c1oc1ccccc12`, the growth in the test on K-562 leukemia is 0.751% (active); with MALME-3M melanoma, -81.2% (active); in the test with MDA-MB-231 breast, -7.6% (active); in the test on RXF 393 renal it was -66% (active); in the test with SF-268 CNS it was -9.41% (active); with SF-295 CNS, -19.2% (active). Besides, the growth with SF-539 CNS was -58.9% (active); in the test on UACC-257 melanoma, -18.5% (active); in the test on M14 melanoma, -84.2% (active); in the test on HCT-15 colon it was -21.6% (active); in the test on HT29 colon, -45.5% (active); with SNB-75 CNS, -18.6% (active). For the same compound, the growth in the test with SNB-19 CNS is 5.62% (active); with U251 CNS it was 4.05% (active); in the test on PC-3 prostate, 5.27% (active); in the test with SK-MEL-5 melanoma it was -97.9% (active); in the test with UACC-62 melanoma, -73.8% (active); in the test on LOX IMVI melanoma, -84.8% (active). Further, the growth is -76.4% (active) in the test with SK-MEL-28 melanoma and -87.6% (active) with SK-MEL-2 melanoma.
For `O=C(CCCN1C(=O)/C(=C/c2ccccc2F)SC1=S)N1CCOCC1`, the growth was 59.7% in the test with K-562 leukemia; 72.5% with MALME-3M melanoma; 73.4% in the test on MDA-MB-231 breast; 83.7% in the test with RXF 393 renal; 95.6% with SF-268 CNS; 103% with SF-295 CNS. Further, the growth in the test with SF-539 CNS was 92.7%; in the test on UACC-257 melanoma, 83.6%; in the test on M14 melanoma, 77.6%; in the test on HCT-15 colon, 74.3%; in the test on HT29 colon, 99.2%; with SNB-75 CNS, 79.3%. Further, the growth in the test on SNB-19 CNS was 101%; with U251 CNS, 86.1%; with PC-3 prostate it was 105%; in the test on SK-MEL-5 melanoma, 97.1%; with UACC-62 melanoma, 81.5%; in the test on LOX IMVI melanoma, -63.6% (active). Besides, the growth in the test with SK-MEL-28 melanoma was 89.7%; in the test on SK-MEL-2 melanoma it was 115%.
Turning to `Clc1ccc2oc3c(OCCCn4ccnc4)c4ccccc4nc3c2c1`, the growth in the test on K-562 leukemia is 45.2%; in the test with MALME-3M melanoma, 97.9%; in the test with MDA-MB-231 breast it was 65.7%; with RXF 393 renal, 57.9%; in the test with SF-268 CNS it was 67.7%; in the test on SF-295 CNS, 54%. In addition, the growth with SF-539 CNS is 65.1%; in the test with UACC-257 melanoma it was 96.4%; with M14 melanoma, 93.6%; in the test with HCT-15 colon, 40.4%; with HT29 colon it was 36.7%; in the test on SNB-75 CNS, 68.5%. The growth with SNB-19 CNS is 73.5%; in the test on U251 CNS it was 61.6%; in the test on PC-3 prostate, 68.9%; with SK-MEL-5 melanoma, 92.8%; in the test on UACC-62 melanoma, 83.1%; in the test with LOX IMVI melanoma, 42.8%. Further, the results for the growth in the test with SK-MEL-28 melanoma and with SK-MEL-2 melanoma were 89.8% and 112%, respectively.

Source of the values: PubChem BioAssay (NCI).
